NSD2 block = blocks human NSD2 histone methyltransferase activity | 44,000 tested, 0.07% active | AID 624260 | inhibition, % at 12.5 µM | NSD2-SET H3K36me1 DELFIA fluorescence, biochemical | O96028; in the data active means inhibition above about 54%, passing the limit was not always enough;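 further: inhibitors reduce the monomethyl H3K36 fluorescence signal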
Each line names hits and unclear results; the compound was inactive in the other large screens. The full list was thinned out, with hits kept by preference.

COC(=O)CCCCCCC(=O)N/N=C/c1sccc1C	none
CC1(C)CC[C@]2(C(=O)O[C@@H]3O[C@H](CO)[C@@H](O)[C@H](O)[C@H]3O)CC[C@]3(C)C(=CCC4[C@@]5(C)C[C@@H](O)[C@H](O)[C@@](C)(CO)C5[C@H](O)C[C@]43C)C2[C@@H]1O (stereo not given in full)	NSD2 block 62
CN(C)CCCOc1ccc(/C=N/NC(=O)CCCCCCC(=O)Nc2ccccc2O)cc1	none
CC(C)(C)OC(=O)N1CCC[C@H]1/C=N/NC(=O)CCCCCCC(=O)NO	none
O=c1c(O[C@@H]2O[C@H](CO)[C@@H](O)[C@H](O)[C@H]2O)c(-c2ccc(O)cc2)oc2cc(O)cc(O)c12	none
O=c1cc(-c2ccc3ccccc3c2)[nH][nH]1	none
COc1cc(C[C@@H]2CO[C@@H](c3ccc(O)c(OC)c3)[C@@H]2CO)ccc1O	NSD2 block 68
O=C(CCCCC(=O)N/N=C/c1ccc2ccccc2c1)NO	none
C=C1[C@H]2CC[C@]3(O)[C@@](CC[C@@H]4[C@](C)(C(=O)O)CCC[C@]43C)(C2)[C@H]1OC(=O)/C(C)=C\C	none
COC(=O)C1(Cc2ccc(O)cc2)OC(=O)C(OC)=C1c1ccc(O)cc1 (stereo not given)	none
COCCOC(=O)N1C(=O)[C@@]2(c3cc(C#CCC(C(=O)OC)C(=O)OC)ccc31)[C@H](C(=O)N1CCN(c3ncccn3)CC1)[C@H]1C(=O)O[C@H](c3ccccc3)[C@H](c3ccccc3)N1[C@@H]2c1ccccc1OCCO	none
NC(=O)[C@@H]1[C@H]2C(=O)O[C@H](c3ccccc3)[C@H](c3ccccc3)N2[C@H](c2ccccc2OCCO)[C@@]12C(=O)Nc1ccc(C#CC3(O)CCCCCC3)cc12	none
O=C(CCCCCCC(=O)N/N=C\c1ccc(O)c2ccccc12)NO	none
COC1=C/C(=C/c2c(N)n3c(SC(C)C)nsc3nc2=O)C=CC1=O	none
O=C(CCCCCC(=O)N/N=C/c1ccc(O)c2ccccc12)NO	none
CC(NC(=O)/C=C/C(=O)O)C(=O)NC(C(=O)NC(Cc1c[nH]c2ccccc12)C(=O)O)C(C)c1c[nH]c2ccccc12 (stereo not given)	none
O=C(/C=C/c1ccc(O)cc1)O[C@@H]1CC(O)(C(=O)O)C[C@@H](OC(=O)/C=C/c2ccc(O)cc2)C1O (stereo not given in full)	NSD2 block 63
COc1cc(/C=C/C(=O)O[C@@H]2C[C@@](O)(C(=O)O)C[C@@H](O)[C@@H]2O)ccc1O	none
O=C(Oc1ccccc1N1CCOCC1)c1cccnc1Sc1ccc(Cl)cc1	none
COc1cc([C@H]2OC[C@H]3[C@@H]2CO[C@@H]3c2ccc(O)c(OC)c2)ccc1O	none
Cn1cnc(S(=O)(=O)N(Cc2ccccc2)Cc2ccccc2N2CCC(C(=O)O)CC2)c1	none
C[C@]12CCC3C4(C=CC5(C=C4C(=O)c4cc6ccccc6s4)C[C@@H](O)CC[C@]35C)C1CC[C@@]2(O)CN1CCC(n2c(=O)[nH]c3ccccc32)CC1 (stereo not given in full)	none
C[C@@H]1O[C@@H](O[C@@H]2[C@@H](O)[C@H](O[C@@H]3[C@@H](O)[C@@H](O)[C@H](O[C@H]4[C@H](OC(=O)[C@]56CCC(C)(C)C[C@H]5C5=CCC7[C@@]8(C)C[C@H](O)[C@H](O[C@@H]9O[C@H](C(=O)O)[C@@H](O)[C@H](O)[C@H]9O)[C@@](C)(CO)C8[C@H](O)C[C@@]7(C)[C@]5(C)C[C@H]6O)OC[C@H](O)[C@@H]4O)O[C@H]3C)OC[C@H]2O)[C@H](O)[C@H](O)[C@H]1O (stereo not given in full)	none
CC(=O)CCC1C2C(O)C(C(C)C)C(OC(=O)/C=C/c3ccccc3)CC12C (stereo not given)	none
CC(C)=CCC[C@H](C)C/C=N/NC(=O)c1cccc(C(=O)NO)c1	none

Screening results: PubChem BioAssay, Broad Institute
